Measured values published in PubChem BioAssay.
Inconclusive results are not listed. Calls of active or inactive are those of the source. Unless noted, no stated cut-off is given here; in the data, active means percent of DMSO control GFP below about 86%; inactive means the rest, inconclusive results apart.

How the values were obtained:
[1] = yeast TOR pathway RPL19A-GFP modulators, primary screen, cell-based, S. cerevisiae, multiplex flow cytometry (AID 1862);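 further: lower values mimic rapamycin by blocking the RPL19A rise seen in DMSO cells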; conditions: S. cerevisiae RPL19A-GFP strain, flow cytometry fluorescence, 3 h; at 10 µM; stronger effect = lower value
[2] = modulators of MEP2-GFP levels in yeast, primary screen, S. cerevisiae, multiplex flow cytometry (AID 1867;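 active means GFP response, as percent of the DMSO control, above the screen-wide mean plus 3 SD, about 139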;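 further: median GFP channel fluorescence of barcode-gated MEP2-GFP cells measured by flow cytometry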); conditions: S. cerevisiae MEP2-GFP strain, 3 h, at 10 µM, stronger effect = higher value, 100% means same as DMSO wells
[3] = modulators of CIT2-GFP expression in yeast, primary screen, S. cerevisiae, GFP fusion, multiplex flow cytometry (AID 1870;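 active means percent response above a set limit, the screen-wide mean plus 3 SD, cut at about 130% in these data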;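 further: barcoded CIT2-GFP strain pooled with four other GFP strains with rapamycin as positive control; median GFP fluorescence per well over plate mean of DMSO wells so 100% = DMSO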); conditions: 3 h, at 10 µM, stronger effect = higher value
[4] = modulators of LAP4-GFP expression in yeast, primary screen, S. cerevisiae, multiplex flow cytometry (AID 1873;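 active means GFP signal, as percent of the solvent control, above the screen mean plus 3 SD, about 149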); conditions: 3 h, at 10 µM, stronger effect = higher value
[5] = modulators of AGP1-GFP expression in yeast TOR pathway, primary screen, cell-based, multiplex flow cytometry, S. cerevisiae (AID 1887;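 active means GFP signal above the screen-wide mean plus 3 SD, that is over about 124.5% of the solvent control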;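 further: AGP1-GFP fusion strain of S. cerevisiae within a five-strain barcoded multiplex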); conditions: 3 h, at 10 µM, stronger effect = higher value
[6] = inhibitors of CD8+ T cell-vesicle binding, pilot screen, LFA-1/ICAM-1 modulator project, MLPCN validation set, flow cytometry (AID 2523;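 active means response below a set limit, under 55% cells CD8-positive and vesicle-bound, and CD8 cells' 90th-percentile brightness under 279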;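 on vesicle binding response: mean PE anti-B7-1 fluorescence of CD8+ cells relative to row control; 100% = QL9-loaded vesicles with DMSO vehicle in the same plate row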); conditions: 2C mouse CD8+ T cells, at 7 µM, stronger effect = lower value; double positive events: measured here: CD8+/vesicle+ event percentage
[7] = molecular target: Integrin beta-1 (Homo sapiens) + Integrin alpha-4 (Homo sapiens) (UniProt P13612+P05556); experiment: inhibition of HUTS-21 binding to VLA-4, pilot screen, VLA-4 allosteric modulator project, U937 cells, HUTS-21 mAb, flow cytometry, validation set (AID 2674;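 active means inhibition above 50%, about 3 SD of the validation set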;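 further: antibody binding induced by the VLA-4 ligand LDV present at three times its Kd; 0% = LDV ligand with antibody and no compound and 100% = antibody without LDV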); conditions: HUTS-21 LIBS mAb binding, at 6.7 µM, stronger effect = higher value, binding induced by LDV ligand
Sequence of Integrin beta-1 (Homo sapiens) + Integrin alpha-4 (Homo sapiens) (P05556 whole entry, looked up): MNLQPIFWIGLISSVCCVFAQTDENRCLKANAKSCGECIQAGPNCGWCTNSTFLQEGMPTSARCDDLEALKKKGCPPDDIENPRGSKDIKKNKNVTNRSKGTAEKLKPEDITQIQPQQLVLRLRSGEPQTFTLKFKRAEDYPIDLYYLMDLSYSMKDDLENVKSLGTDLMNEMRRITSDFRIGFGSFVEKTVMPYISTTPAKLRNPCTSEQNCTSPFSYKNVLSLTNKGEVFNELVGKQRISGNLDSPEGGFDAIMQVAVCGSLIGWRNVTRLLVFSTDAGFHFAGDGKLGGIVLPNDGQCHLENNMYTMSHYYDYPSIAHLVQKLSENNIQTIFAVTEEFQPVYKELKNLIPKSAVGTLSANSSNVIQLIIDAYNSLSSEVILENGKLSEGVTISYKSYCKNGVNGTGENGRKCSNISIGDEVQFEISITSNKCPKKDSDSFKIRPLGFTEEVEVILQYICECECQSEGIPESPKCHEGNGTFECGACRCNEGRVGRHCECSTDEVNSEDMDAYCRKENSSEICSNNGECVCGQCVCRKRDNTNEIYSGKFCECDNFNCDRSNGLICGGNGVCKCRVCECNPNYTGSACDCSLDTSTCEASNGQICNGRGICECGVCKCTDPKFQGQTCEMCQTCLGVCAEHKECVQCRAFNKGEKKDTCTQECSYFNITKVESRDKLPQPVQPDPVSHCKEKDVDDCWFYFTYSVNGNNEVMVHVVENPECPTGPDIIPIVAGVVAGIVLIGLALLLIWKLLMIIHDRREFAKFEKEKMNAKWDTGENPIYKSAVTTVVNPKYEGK
Sequence of Integrin beta-1 (Homo sapiens) + Integrin alpha-4 (Homo sapiens) (P13612 whole entry, looked up): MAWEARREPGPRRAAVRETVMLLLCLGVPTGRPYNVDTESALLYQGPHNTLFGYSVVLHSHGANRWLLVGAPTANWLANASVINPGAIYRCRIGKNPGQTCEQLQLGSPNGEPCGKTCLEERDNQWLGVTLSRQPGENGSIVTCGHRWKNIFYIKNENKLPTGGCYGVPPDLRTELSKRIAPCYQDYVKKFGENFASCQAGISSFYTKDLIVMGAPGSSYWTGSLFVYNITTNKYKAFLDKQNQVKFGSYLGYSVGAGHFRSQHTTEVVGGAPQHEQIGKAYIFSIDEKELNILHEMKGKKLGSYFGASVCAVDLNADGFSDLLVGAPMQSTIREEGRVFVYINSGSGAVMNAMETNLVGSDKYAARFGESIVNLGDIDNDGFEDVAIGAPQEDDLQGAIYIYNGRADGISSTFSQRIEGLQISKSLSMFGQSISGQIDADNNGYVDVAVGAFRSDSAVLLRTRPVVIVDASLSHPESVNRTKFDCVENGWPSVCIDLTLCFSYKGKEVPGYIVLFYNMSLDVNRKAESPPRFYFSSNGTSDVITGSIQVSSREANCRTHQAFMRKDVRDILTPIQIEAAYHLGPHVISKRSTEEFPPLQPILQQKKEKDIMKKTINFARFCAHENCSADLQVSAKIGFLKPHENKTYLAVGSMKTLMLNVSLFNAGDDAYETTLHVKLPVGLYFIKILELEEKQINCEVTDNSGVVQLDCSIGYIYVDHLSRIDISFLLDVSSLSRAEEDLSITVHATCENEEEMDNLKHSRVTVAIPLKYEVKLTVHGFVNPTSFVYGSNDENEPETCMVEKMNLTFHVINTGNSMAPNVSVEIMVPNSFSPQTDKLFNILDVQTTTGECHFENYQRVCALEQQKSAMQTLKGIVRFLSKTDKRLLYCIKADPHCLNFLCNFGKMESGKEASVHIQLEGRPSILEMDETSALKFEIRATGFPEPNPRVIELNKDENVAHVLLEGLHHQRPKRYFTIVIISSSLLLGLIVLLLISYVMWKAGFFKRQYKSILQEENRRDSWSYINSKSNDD

[8] = superoxide lowering in aged yeast cells, pilot screen, validation compound set (AID 2706;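 active means superoxide response below 65% of plate, a cut near 3 SD across the whole screen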;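 further: yeast exposed to compound for one week at 30 degrees C before staining; 100% = mean of all compound wells on the same plate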); conditions: S. cerevisiae aging, superoxide DHE fluorescence; at 10 µM; stronger effect = lower value
[9] = molecular target: Beta-adrenergic receptor kinase 1 (Homo sapiens) (UniProt P25098); experiment: GRK2 binders displacing RNA aptamer, biochemical, validation, human GRK2, bead flow cytometry (AID 488806;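 active means aptamer binding inhibition above 30%, about 3 SD of noise from non-fluorescent compounds; inactive means inhibition at or below 30%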); conditions: bead-bound GRK2, FAM-aptamer displacement, at 10 µM, stronger effect = higher value
Sequence of Beta-adrenergic receptor kinase 1 (Homo sapiens) (P25098 whole entry, looked up): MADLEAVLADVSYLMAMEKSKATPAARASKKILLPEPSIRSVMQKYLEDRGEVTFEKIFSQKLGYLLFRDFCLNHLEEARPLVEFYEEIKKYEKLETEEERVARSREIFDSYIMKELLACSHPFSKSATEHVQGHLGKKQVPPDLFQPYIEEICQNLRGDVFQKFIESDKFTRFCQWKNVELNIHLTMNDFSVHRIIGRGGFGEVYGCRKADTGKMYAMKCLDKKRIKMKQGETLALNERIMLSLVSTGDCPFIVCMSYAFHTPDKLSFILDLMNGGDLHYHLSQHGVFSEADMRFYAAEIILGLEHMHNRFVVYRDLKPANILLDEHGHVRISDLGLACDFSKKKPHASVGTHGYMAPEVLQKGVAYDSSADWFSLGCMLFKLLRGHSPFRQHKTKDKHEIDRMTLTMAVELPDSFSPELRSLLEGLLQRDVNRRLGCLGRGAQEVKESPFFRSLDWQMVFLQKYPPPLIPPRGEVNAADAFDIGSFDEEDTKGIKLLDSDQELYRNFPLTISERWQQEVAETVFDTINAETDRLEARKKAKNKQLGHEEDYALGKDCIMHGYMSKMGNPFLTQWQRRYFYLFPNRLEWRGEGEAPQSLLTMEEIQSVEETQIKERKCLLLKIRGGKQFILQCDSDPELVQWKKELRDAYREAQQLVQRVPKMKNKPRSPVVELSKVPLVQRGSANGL

[10] = molecular target: Beta-2 adrenergic receptor (Homo sapiens) (UniProt P07550); experiment: beta2AR agonists driving receptor internalization, pilot screen, cell-based, FAP fluorogen, flow cytometry, validation set (AID 504459;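 active means percent response above 42, roughly 3 SD of non-fluorescent test compounds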;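 further: agonist-driven loss of surface beta2AR via internalization measured by FAP dye flow cytometry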); conditions: Am2.2-beta2AR cells, FAP surface receptor flow cytometry; at 10 µM; stronger effect = higher value
Sequence of Beta-2 adrenergic receptor (Homo sapiens) (P07550 whole entry, looked up): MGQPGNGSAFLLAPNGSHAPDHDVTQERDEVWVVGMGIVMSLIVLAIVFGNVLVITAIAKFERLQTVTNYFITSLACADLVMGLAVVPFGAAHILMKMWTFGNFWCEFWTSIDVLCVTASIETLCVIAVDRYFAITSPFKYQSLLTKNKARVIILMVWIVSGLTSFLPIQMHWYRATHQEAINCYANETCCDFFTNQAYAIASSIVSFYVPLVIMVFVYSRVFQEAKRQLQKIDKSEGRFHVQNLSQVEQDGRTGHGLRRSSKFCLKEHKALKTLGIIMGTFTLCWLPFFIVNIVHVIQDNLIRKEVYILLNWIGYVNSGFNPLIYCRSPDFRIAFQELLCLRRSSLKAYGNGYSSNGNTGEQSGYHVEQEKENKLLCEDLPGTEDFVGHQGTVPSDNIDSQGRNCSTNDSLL

[11] = molecular target: AP-2 complex subunit beta (Homo sapiens) (UniProt P63010); experiment: inhibitors of arrestin peptide binding to AP2, pilot screen, biochemical, validation set, GST-AP2 beads, flow cytometry (AID 504541;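 active means inhibition above 54%, about 3 SD of non-fluorescent compounds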;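 further: AP2 carries R879A mutation and is captured from E. coli lysate; bead-bound FITC arrestin peptide fluorescence measuring arrestin peptide binding to AP2; 0% = DMSO wells and 100% = excess unlabeled arrestin peptide control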); conditions: FITC arrestin peptide, at 10 µM, stronger effect = higher value, AP2 beta2 appendage fragment, R879A mutant
Sequence of AP-2 complex subunit beta (Homo sapiens) (P63010 whole entry, looked up, the tested form may be a part, one chain of several): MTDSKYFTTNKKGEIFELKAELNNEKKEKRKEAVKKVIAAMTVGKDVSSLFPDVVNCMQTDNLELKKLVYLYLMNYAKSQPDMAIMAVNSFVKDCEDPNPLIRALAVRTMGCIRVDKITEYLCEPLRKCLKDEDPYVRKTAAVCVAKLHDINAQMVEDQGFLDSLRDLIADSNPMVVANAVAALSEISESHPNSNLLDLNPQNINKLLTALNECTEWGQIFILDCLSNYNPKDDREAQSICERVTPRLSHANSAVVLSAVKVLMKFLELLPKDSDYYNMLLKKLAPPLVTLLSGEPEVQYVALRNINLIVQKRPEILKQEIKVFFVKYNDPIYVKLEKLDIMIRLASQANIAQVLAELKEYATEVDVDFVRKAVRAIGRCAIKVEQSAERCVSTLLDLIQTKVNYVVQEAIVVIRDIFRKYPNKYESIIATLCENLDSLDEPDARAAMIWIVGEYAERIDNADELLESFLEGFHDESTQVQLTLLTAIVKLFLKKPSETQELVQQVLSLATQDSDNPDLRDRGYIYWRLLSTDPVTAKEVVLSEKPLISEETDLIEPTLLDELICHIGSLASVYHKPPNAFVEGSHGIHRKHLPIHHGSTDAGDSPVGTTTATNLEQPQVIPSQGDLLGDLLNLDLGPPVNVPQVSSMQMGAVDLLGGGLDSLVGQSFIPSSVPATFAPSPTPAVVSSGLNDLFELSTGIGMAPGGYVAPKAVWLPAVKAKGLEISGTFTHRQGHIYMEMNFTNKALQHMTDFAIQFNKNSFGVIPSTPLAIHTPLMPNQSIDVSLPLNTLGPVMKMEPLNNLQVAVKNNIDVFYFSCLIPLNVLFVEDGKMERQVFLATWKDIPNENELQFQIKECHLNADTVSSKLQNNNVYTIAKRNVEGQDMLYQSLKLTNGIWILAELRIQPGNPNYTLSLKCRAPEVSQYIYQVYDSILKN

[12] = yeast V-ATPase proton transport modulators, S. cerevisiae, pHLuorin, HTS validation (AID 504600; in the data active means response above about 15%;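 further: plate controls were DMSO for no effect and reference compound for full effect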); conditions: S. cerevisiae pHLuorin cytosolic pH, at 10 µM, stronger effect = higher value
[13] = system: anti-desmoglein-3 scFv antibody binding to human DSG3; experiment: inhibitors of anti-DSG3 scFv binding to DSG3, pilot screen, biochemical, validation compound set, bead-based, flow cytometry (AID 588368;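 active means binding below the plate cutoff, the plate median minus 3 SD, with a reading above zero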;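 further: signal is the median channel fluorescence of bead-bound GFP antibody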); conditions: Protein G beads, DSG3-Fc, scFv-GFP binding, at 10 µM, stronger effect = lower value
[14] = inhibitors of fungal efflux pumps CDR1, CDR2, MDR1, pilot screen, validation compound set, multiplex, phenotypic (AID 588506;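 active means efflux inhibition above 0.42, the validation set average plus 4 SD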;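 further: Nile Red retained in cells so higher fluorescence means more efflux inhibition; 0 = negative control wells and 1 = enniatin B 25 µM full block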); conditions: S. cerevisiae pump-expressing triplex, Nile Red efflux flow cytometry; at 10 µM; stronger effect = higher value; the pumps come from Candida albicans
[15] = molecular target: ATP-binding cassette sub-family B member 6 (Homo sapiens) (UniProt Q9NP58); experiment: ABCB6 transporter inhibitors, pilot screen, K562-ABCB6 cells, flow cytometry, validation set (AID 588550;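 active means inhibition above the screen-wide mean plus 3 SD, about 51%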;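 further: 0% = DMSO wells and 100% = benzethonium chloride 70 µM positive control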); conditions: K562-ABCB6 porphyrin accumulation, 1 h, at 10 µM, stronger effect = higher value
Sequence of ATP-binding cassette sub-family B member 6 (Homo sapiens) (Q9NP58 whole entry, looked up): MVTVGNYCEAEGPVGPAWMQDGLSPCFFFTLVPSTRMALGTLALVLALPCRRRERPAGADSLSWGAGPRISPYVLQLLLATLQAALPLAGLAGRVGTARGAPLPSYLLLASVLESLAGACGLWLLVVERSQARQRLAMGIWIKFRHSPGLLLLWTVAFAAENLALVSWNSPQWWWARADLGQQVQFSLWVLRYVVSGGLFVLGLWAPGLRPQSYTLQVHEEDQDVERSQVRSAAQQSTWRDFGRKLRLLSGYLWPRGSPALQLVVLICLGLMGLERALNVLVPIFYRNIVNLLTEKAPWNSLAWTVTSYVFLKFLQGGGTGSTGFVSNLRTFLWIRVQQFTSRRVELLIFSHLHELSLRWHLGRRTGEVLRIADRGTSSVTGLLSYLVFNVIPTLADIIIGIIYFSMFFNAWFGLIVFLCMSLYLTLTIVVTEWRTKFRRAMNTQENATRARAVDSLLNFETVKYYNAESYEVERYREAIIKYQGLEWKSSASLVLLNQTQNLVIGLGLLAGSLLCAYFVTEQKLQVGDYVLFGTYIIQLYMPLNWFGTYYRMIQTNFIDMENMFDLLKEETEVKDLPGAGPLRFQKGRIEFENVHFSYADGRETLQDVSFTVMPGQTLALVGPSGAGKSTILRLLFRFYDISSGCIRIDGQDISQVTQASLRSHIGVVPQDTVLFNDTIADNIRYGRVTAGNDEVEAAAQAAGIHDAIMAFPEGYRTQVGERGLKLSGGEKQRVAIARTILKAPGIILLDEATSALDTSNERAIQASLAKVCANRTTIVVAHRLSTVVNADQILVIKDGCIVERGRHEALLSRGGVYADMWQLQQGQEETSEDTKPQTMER

[16] = promoters of myeloid differentiation in arrested cells, primary screen, cell-based, GFP/MAC1 double positive, flow cytometry, validation set (AID 588685;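 active means differentiation response of at least 50%, scaled between solvent and reference control, from cells with both markers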;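 further: compound exposure lasts four days before antibody staining and flow analysis; 0% = DMSO wells and 100% = 5 µM fulvestrant positive control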); conditions: ER-HoxA9 marrow cells, stronger effect = higher value, normalized: vehicle 0, fulvestrant 100

C=C(C)Cn1c(NCCOC)nc2c1c(=O)[nH]c(=O)n2C
64.5%: double positive events [6]
inactive: percent of DMSO control GFP [1] 103% | GFP response vs DMSO [2] 112% | percent response of DMSO control [3] 104% | GFP response vs DMSO [4] 96.6% | GFP response, % of DMSO [5] 98.8% | vesicle binding response [6] 327% | inhibition [7] -5.64% | superoxide response (% of plate) [8] 98.4% | aptamer binding inhibition [9] 3% | response [10] 3.03% | inhibition [11] -1.55% | response [12] -1.65% | binding (% of control) [13] 99.8% | efflux inhibition (fraction of control) [14] -0.07 | inhibition [15] -4% | differentiation response [16] 0.24%

O=C1C(O)CC2c3ccccc3CC3(CCCC3)N12 (stereo not given)
61.4%: double positive events [6]
inactive: percent of DMSO control GFP [1] 100% | GFP response vs DMSO [2] 104% | percent response of DMSO control [3] 105% | GFP response vs DMSO [4] 114% | GFP response, % of DMSO [5] 100% | vesicle binding response [6] 247% | inhibition [7] -0.43% | superoxide response (% of plate) [8] 106% | aptamer binding inhibition [9] 1% | inhibition [11] -6.78% | response [12] 0.88% | binding (% of control) [13] 99.9% | efflux inhibition (fraction of control) [14] 0.08 | inhibition [15] -110% | differentiation response [16] -18.4%
active: response [10] 48%

CC(C)(C)n1c(=O)[nH]c2c(c1=O)CCC2
inactive: percent of DMSO control GFP [1] 105% | GFP response vs DMSO [2] 103% | percent response of DMSO control [3] 98.3% | GFP response vs DMSO [4] 113% | GFP response, % of DMSO [5] 110% | vesicle binding response [6] 205% | inhibition [7] 8.25% | superoxide response (% of plate) [8] 98.5% | aptamer binding inhibition [9] 0% | response [10] -17.6% | response [12] 7.46% | binding (% of control) [13] 100% | efflux inhibition (fraction of control) [14] 0.08 | inhibition [15] -3% | differentiation response [16] -12.9%
61.8%: double positive events [6]
active: inhibition [11] 66.2%

CCc1cc(=O)oc2cc(OCc3nn[nH]n3)ccc12
inactive: percent of DMSO control GFP [1] 102% | GFP response vs DMSO [2] 100% | percent response of DMSO control [3] 96.6% | GFP response vs DMSO [4] 96% | GFP response, % of DMSO [5] 100% | vesicle binding response [6] 174% | inhibition [7] -10.8% | superoxide response (% of plate) [8] 106% | aptamer binding inhibition [9] 5% | response [10] -3.63% | inhibition [11] 9.23% | response [12] -0.49% | binding (% of control) [13] 103% | efflux inhibition (fraction of control) [14] 0.02 | inhibition [15] 14% | differentiation response [16] 0.24%
65.5%: double positive events [6]

Cc1ccc(-c2nn(-c3cccc(F)c3)cc2CN2CCN(c3ccccn3)CC2)o1
54.2%: double positive events [6]
inactive: percent of DMSO control GFP [1] 101% | GFP response vs DMSO [2] 107% | percent response of DMSO control [3] 92% | GFP response vs DMSO [4] 123% | GFP response, % of DMSO [5] 101% | vesicle binding response [6] 2920% | inhibition [7] 0.94% | superoxide response (% of plate) [8] 95.7% | aptamer binding inhibition [9] 5% | response [10] 25.4% | inhibition [11] 5.48% | response [12] -6.07% | binding (% of control) [13] 101% | efflux inhibition (fraction of control) [14] 0.37 | inhibition [15] 12% | differentiation response [16] -23.2%

Cc1ccc(CN2CCN(Cc3cn[nH]c3C3CCCCC3)CC2CCO)cc1 (stereo not given)
58.2%: double positive events [6]
inactive: percent of DMSO control GFP [1] 102% | GFP response vs DMSO [2] 103% | percent response of DMSO control [3] 97.7% | GFP response vs DMSO [4] 106% | GFP response, % of DMSO [5] 122% | vesicle binding response [6] 264% | inhibition [7] 21% | superoxide response (% of plate) [8] 87.9% | aptamer binding inhibition [9] 0% | response [10] -22.7% | inhibition [11] 7.73% | response [12] -2.29% | binding (% of control) [13] 103% | efflux inhibition (fraction of control) [14] 0.08 | inhibition [15] 8% | differentiation response [16] -5.97%

Cc1cc(O)c2/c(=N\N)c(-c3csc(C)n3)coc2c1
56.7%: double positive events [6]
inactive: percent of DMSO control GFP [1] 105% | GFP response vs DMSO [2] 107% | percent response of DMSO control [3] 102% | GFP response vs DMSO [4] 106% | GFP response, % of DMSO [5] 110% | vesicle binding response [6] 96.1% | inhibition [7] 5.61% | superoxide response (% of plate) [8] 102% | aptamer binding inhibition [9] 3% | response [10] 2.22% | inhibition [11] -8.85% | response [12] -3.38% | binding (% of control) [13] 99.8% | efflux inhibition (fraction of control) [14] -0.16 | inhibition [15] 3% | differentiation response [16] -0.18%

O=C(Nc1ccc(Cl)cn1)Nc1ccccc1Cl
64.5%: double positive events [6]
active: response [12] 23.4%
inactive: percent of DMSO control GFP [1] 103% | GFP response vs DMSO [2] 105% | percent response of DMSO control [3] 107% | GFP response vs DMSO [4] 111% | GFP response, % of DMSO [5] 102% | vesicle binding response [6] 144% | inhibition [7] -3.77% | superoxide response (% of plate) [8] 93.6% | aptamer binding inhibition [9] 2% | response [10] -0.99% | inhibition [11] -8.05% | binding (% of control) [13] 105% | efflux inhibition (fraction of control) [14] -0.55 | inhibition [15] -4% | differentiation response [16] -11.9%

CC(C)(C)N1NC2(CCCCC2)NC1=S
53.1%: double positive events [6]
inactive: percent of DMSO control GFP [1] 99.8% | GFP response vs DMSO [2] 113% | percent response of DMSO control [3] 118% | GFP response vs DMSO [4] 80.9% | GFP response, % of DMSO [5] 95.2% | vesicle binding response [6] 193% | inhibition [7] -3.24% | superoxide response (% of plate) [8] 125% | aptamer binding inhibition [9] -1% | response [10] -12.5% | inhibition [11] -12.7% | response [12] 0.59% | binding (% of control) [13] 104% | efflux inhibition (fraction of control) [14] 0.27 | inhibition [15] 7% | differentiation response [16] 1.64%

COc1ccc2c(c1)[N+](C)(C)C(C)(C)C=C2C
inactive: percent of DMSO control GFP [1] 105% | GFP response vs DMSO [2] 96.2% | percent response of DMSO control [3] 111% | GFP response vs DMSO [4] 90.1% | GFP response, % of DMSO [5] 99.9% | vesicle binding response [6] 953% | inhibition [7] 15.1% | superoxide response (% of plate) [8] 103% | aptamer binding inhibition [9] 2% | response [10] -8.39% | inhibition [11] -11.1% | response [12] -1.92% | binding (% of control) [13] 95.6% | efflux inhibition (fraction of control) [14] -0.04 | inhibition [15] 5% | differentiation response [16] 12.9%
70.1%: double positive events [6]
